This is an account of results in PubChem BioAssay (NCATS).

Inconclusive results are not listed. Calls of active or inactive are those of the source. Unless noted, calls follow the shape of the full dose curve.

Assay [1] can be described thus: Primary qHTS for inhibitors of SARS-S pseudo-typed particle cell entry (AID 1479145). Also: nearly all actives have a fitted effect of over 45% in size. Also: potency is read from the fitted curve at half-maximal effect. For orientation: qHTS replaces the single test concentration by a dilution series.
Assay [2] can be described thus: Primary qHTS for Huh7 cytotoxicity: counterscreen for inhibitors of MERS-S pseudotyped particle cell entry (AID 1479147).
A short description of assay [3]: Primary qHTS for Vero E6 cytotoxicity: counterscreen for inhibitors of SARS-S pseudo-typed particle cell entry (AID 1479150). Also: potency is read from the fitted curve at half-maximal effect.
Assay [4] is described as follows: Primary qHTS for inhibitors of MERS-S pseudo-typed particle cell entry (AID 1479149). Also: nearly all actives have a fitted effect of over 60% in size.
The nature of assay [5]: Primary qHTS for inhibitors of La Crosse Virus (LACV) - induced cell death in SH-SY5Y cells (AID 1508616; active = well fitted inhibition curve with a large enough effect;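 also: top concentration of the series differs between compounds; higher means more rescue of cells from virus-induced death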). A digest of the protocol:
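Rescue of virus-induced death was read as ATPLite luminescence after 6 days at 37C, scaled between DMSO wells with LACV and without virus. Cells were SH-SY5Y, 6000/well, infected at 0.01 MOI after compound addition.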

Assay [6] concerns the target Calcium and integrin-binding protein 1 (Homo sapiens) (UniProt Q99828). Put plainly: Confirmatory qHTS for Identification of Calcium Integrin Binding Protein 1 (CIB1) Competitor (AID 1508617; active = well fitted inhibition curve with a large enough effect; also: nearly all actives have a fitted effect of over 65% in size). The method, boiled down:
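Confirmatory qHTS measures displacement of a FITC-alphaIIb peptide (100 nM) from CIB1-GST (1 uM) by fluorescence polarization. Calcium-containing HEPES buffer, pH 7.4; two 15 min room-temperature incubations.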

Sequence of Calcium and integrin-binding protein 1 (Homo sapiens) (Q99828 whole entry, looked up): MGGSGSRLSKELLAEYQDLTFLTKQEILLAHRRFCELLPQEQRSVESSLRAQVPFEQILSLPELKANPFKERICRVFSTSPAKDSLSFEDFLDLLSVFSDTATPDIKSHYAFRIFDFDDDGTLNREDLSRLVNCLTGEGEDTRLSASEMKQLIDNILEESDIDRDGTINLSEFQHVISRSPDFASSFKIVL

For the compound `CCCc1ccc(OCC(=O)N2CCN(C(=O)COc3ccc(CCC)cc3OC)CC2)c(OC)c1`, the Potency result in assay [1], in assay [2] and in assay [3] was “inactive” each time.

On to `COc1c2c(cc3c1OCO3)CCN(C)C2`, for which the Potency result in assay [1], in assay [2], in assay [4] and in assay [3] was “inactive” throughout. Moreover, the outcome in assay [5] was inactive.

For the compound `C[C@]12CC[C@@H]3c4ccc(OC(=O)N(CCCl)CCCl)cc4CC[C@H]3[C@@H]1CC[C@@H]2O`, the Potency entry in assay [1], in assay [2], in assay [4] and in assay [3] was “inactive” each time. Moreover, the call in assay [5] was inactive.

Take `Clc1cccc(C(c2ccc3nc[nH]c3c2)n2ccnc2)c1` (stereo not drawn): the Potency entry in assay [1], in assay [2], in assay [4] and in assay [3] was “inactive” in each case.

Turning to `C[C@]12CCC(=O)C=C1CC[C@@H]1[C@@H]2CC[C@]2(C)C(=O)CC[C@@H]12`, the Potency entry in assay [1], in assay [2], in assay [4] and in assay [3] was “inactive” each time. Also, in assay [5], the compound was classed as inactive.

For the compound `CCc1cc2c(s1)-n1c(C)nnc1CN=C2c1ccccc1Cl`, the Potency entry in assay [1], in assay [2], in assay [4] and in assay [3] was “inactive” each time. In assay [5], the result was inactive.

For `Nc1nc(Cl)nc2c1ncn2[C@@H]1O[C@H](CO)[C@@H](O)[C@@H]1F`, the Potency in assay [1] is 20 µM (active). Moreover, the Potency entry in assay [2] and in assay [3] was “inactive” each time.

In the case of `O=C1OC(c2ccc(O)c(S(=O)(=O)O)c2)(c2ccc(O)c(S(=O)(=O)O)c2)c2c(Br)c(Br)c(Br)c(Br)c21`, the Potency entry in assay [1], in assay [2], in assay [4], in assay [3] and in assay [6] was “inactive” throughout. Also, in assay [5], the result was inactive.

Turning to `CCn1cc(C(=O)O)c(=O)c2cc(F)c(N3CCNC(C)C3)c(F)c21` (stereo not drawn), the Potency entry in assay [1], in assay [2] and in assay [3] was “inactive” in each case.

Consider `COCCOC(=O)C1=C(C)NC(C)=C(C(=O)OC(C)C)C1c1cccc([N+](=O)[O-])c1` (stereo not drawn), for which the Potency entry in assay [1], in assay [2] and in assay [3] was “inactive” throughout.

Regarding `CC(=O)Nc1c(I)cc(I)c(C(=O)O)c1I`, the Potency entry in assay [1], in assay [2] and in assay [3] was “inactive” in each case.

`CCC(C)C(C)(COC(N)=O)COC(N)=O` (stereo not drawn): the Potency result in assay [1], in assay [2], in assay [4] and in assay [3] was “inactive” throughout. The outcome in assay [5] was inactive.

For the compound `C[C@H](NC(CCc1ccccc1)C(=O)O)C(=O)N1CCC[C@H]1C(=O)O` (stereo partly drawn), the Potency result in assay [1], in assay [2] and in assay [3] was “inactive” each time.

With `CNC(C)(C)Cc1ccccc1`, the Potency result in assay [1], in assay [2], in assay [4] and in assay [3] was “inactive” in each case. Moreover, in assay [5], the call was inactive.

As for `O=c1oc2ccccc2c(O)c1Cc1c(O)c2ccccc2oc1=O`, the Potency entry in assay [1], in assay [2], in assay [4] and in assay [3] was “inactive” throughout. The compound was classed as inactive in assay [5].

Take `Nc1ccccc1`: the Potency result in assay [1], in assay [2], in assay [4] and in assay [3] was “inactive” throughout. The compound was called inactive in assay [5].

Turning to `Clc1ccc(C(c2ccc(Cl)cc2)C(Cl)(Cl)Cl)cc1`, the Potency result in assay [1], in assay [2], in assay [4] and in assay [3] was “inactive” throughout. Further, in assay [5], the compound was classed as inactive.

For `NC(CO)(CO)CO`, the Potency entry in assay [2], in assay [4] and in assay [3] was “inactive” in each case.

As to `CCCCN(CCCC)CCCOC(=O)c1ccc(N)cc1`, the Potency result in assay [1], in assay [4] and in assay [3] was “inactive” in each case.

Consider `CO[C@@]1(NC(=O)C(C(=O)O)c2ccc(O)cc2)C(=O)N2C(C(=O)O)=C(CSc3nnnn3C)CO[C@@H]21` (stereo partly drawn), for which the Potency result in assay [1], in assay [2] and in assay [3] was “inactive” throughout.

For the compound `CC(C)(C)c1ccc(O)cc1`, the Potency entry in assay [1] and in assay [4] was “inactive” in each case. In addition, the result in assay [5] was inactive.

Turning to `COc1cc(NS(C)(=O)=O)ccc1Nc1c2ccccc2nc2ccccc12`, the Potency in assay [1] is 0.794 µM (active); in assay [3], 25.1 µM (active).

`CCOC(=O)C1=C[C@@H](OC(CC)CC)[C@H](NC(C)=O)[C@@H](N)C1`: the Potency entry in assay [2], in assay [4] and in assay [3] was “inactive” in each case.

In the case of `c1ccc2sc(SN3CCOCC3)nc2c1`, the Potency result in assay [1], in assay [4] and in assay [3] was “inactive” each time.

`CO[C@@H]1[C@@H](OC(N)=O)[C@@H](O)[C@H](Oc2ccc3c(O)c(NC(=O)c4ccc(O)c(CC=C(C)C)c4)c(=O)oc3c2C)OC1(C)C`: the Potency result in assay [1], in assay [2] and in assay [3] was “inactive” each time.

`Cc1cc(OI)c(C(C)C)cc1-c1cc(C(C)C)c(OI)cc1C`: the Potency result in assay [1], in assay [2] and in assay [3] was “inactive” throughout.

For `NCC[C@H](O)C(=O)N[C@@H]1C[C@H](N)[C@@H](O[C@H]2O[C@H](CN)[C@@H](O)[C@H](O)[C@@H]2O)[C@H](O)[C@@H]1O[C@H]1O[C@H](CO)[C@@H](O)[C@H](N)[C@@H]1O`, the outcome in assay [2] and in assay [4] was “inactive [at 0.573 µM]” each time.

As to `CCCCCCCCCCCC(=O)[O][Sn]([CH2]CCC)([CH2]CCC)[O]C(=O)CCCCCCCCCCC`, the Potency entry in assay [2], in assay [4] and in assay [3] was “inactive” throughout.

Consider `CN(C)C(=O)Oc1ccc[n+](C)c1`, for which the Potency entry in assay [2], in assay [4] and in assay [3] was “inactive” throughout.

As to `C[C@@H]1CN(c2c(F)c(F)c3c(=O)c(C(=O)O)cn(C4CC4)c3c2F)C[C@H](C)N1`, the Potency entry in assay [2], in assay [4] and in assay [3] was “inactive” in each case.

In the case of `O=C(NCC(O)CO)c1c(I)c(C(=O)NCC(O)CO)c(I)c(N(CCO)C(=O)CO)c1I` (stereo not drawn), the Potency entry in assay [2], in assay [4] and in assay [3] was “inactive” in each case.

With `CC(=O)Nc1ccc(C(=O)O)cc1`, the Potency result in assay [1], in assay [2] and in assay [3] was “inactive” each time.

On to `O=C1CN(/N=C/c2ccc([N+](=O)[O-])o2)C(=O)N1`, for which the Potency result in assay [1] and in assay [3] was “inactive” in each case.
